# Screening results: PubChem, National Center for Advancing Translational Sciences (NCATS)
# This is one part of a sample in which hits are shown more often than they occur.
# Pf Dd2 inh: blocks in vitro growth of P. falciparum Dd2; P. falciparum Dd2 growth, SYBR Green, 72 h; Potency, µM (series often up to 28.9 µM), for inactives: top-dose activity, negative = inhibition, usual class: inhibitors; 4.3% of 120,000 active; AID 1347417; active = well fitted inhibition curve with a large enough effect;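 note: plate controls were DMSO vehicle for no effect and reference drug for full effect; nearly all actives have a fitted effect of over 65% in size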
#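 Infected erythrocytes (Dd2, 0.3% parasitemia, 2.5% hematocrit final) are added to compound in RPMI-1640/Albumax II medium, grown 72 h at 37C in low oxygen, then lysed with saponin/Triton-X containing SYBR Green and read by fluorescence.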
# Starred values were filed as active, the others as inactive; i = inactive; [ ] = remark or other dose. Potency is the fitted concentration of half-maximal effect.
SMILES,Pf Dd2 inh
CC(=O)N1C[C@@H](C(=O)NCCc2ccc(Cl)cc2)[C@H](c2nc(C)no2)C1,11%
C[S+](=O)([O-])c1ccc(-c2cc(C(=O)N3CCN(c4ncccn4)CC3)nn3cccc23)cc1,-24%
COc1ccc2cc1Nc1ccc(cc1)C[C@H](NCc1ccc(C)o1)C(=O)N(C)[C@H](C(=O)NCCC(C)C)C2,1µM*
CCn1cc(S(=O)(=O)c2ccccc2)c(=O)c2cc(F)c(F)cc21,i
COCCN1C(=O)CCC2(C(=O)NCCc3c[nH]c4ccccc34)CCCC=C12 (stereo not given),-19%
COCCC1(C(=O)O)CCCN(Cc2ccc3c(c2)CC(C)(C)O3)C1 (stereo not given),-15%
CCc1noc(-c2cn(C3CCN(C(=O)c4cccs4)C3)nn2)n1 (stereo not given),i
COC[C@@H]1CN(c2cnccn2)C[C@H]1C(=O)NCCc1ccccn1,7%
CC1(C)C(=O)N(Cc2ccccc2F)[C@H]2CN(Cc3cccnc3)C[C@@H]2[S+]1(=O)[O-],21%[44.1 µM]
O=C(Cn1c(=O)n(-c2ccccc2)c(=O)c2ccc(C(=O)NCc3ccc4c(c3)OCO4)cc21)Nc1ccc(Br)cc1F,8.9µM*
Cc1ccc(Cn2cc(-c3ccncc3)cc2C(=O)NCC2CC2)cc1,11µM*
CCc1nc2c(c(-c3ccc(Cl)cc3)n1)CN(C(=O)C1CC1)CC2,-8%[44.1 µM]
Cc1ccccc1-n1nc(C)c2c1NC(=O)CSC2c1ccc(Cl)cc1 (stereo not given),2%
COc1ccc(C(=O)N2CCN(C(=O)c3nnn4c3COC(c3ccc(F)cc3)C4)CC2)cc1 (stereo not given),0%
CCOc1cc(=O)n2c(c1C(=O)Nc1ccc3c(c1)OCCO3)CCCCC2,13%
COCc1nnc2n1CCC(NC(=O)c1n[nH]c3ccccc13)CC2 (stereo not given),12%
Cc1ccc(CN2C(=O)[C@@H]3C[C@@H](O)CN3C3(CN(Cc4ccc(Cl)cc4)C3)C2=O)o1,-13%[44.1 µM]
CC(=O)Nc1ccc(NC(=O)C2CCN(c3cnccn3)CC2)cc1,i
O=C(CCC1CCN(C(=O)[C@H]2C[C@@H]3C=C[C@H]2C3)CC1)N1CCC(Cc2ccccc2)CC1,-12%
CCN1C(=O)CCN(CC2CCCCC2)CC12CCOCC2,3.5µM*
Cc1ccn(CC(=O)N2C[C@@H](COc3ccccc3)[C@H](C(N)=O)C2)n1,-12%
Cn1nc2n(c1=O)CCN(Cc1ccc3c(c1)CCO3)CC2,-9%
COc1ccc(Cn2c3c(c(=O)n2Cc2ccccc2)CCN(Cc2cccnc2)C3)cc1,-4%
COc1ccc2nc(C[C@@H]3C[C@@H](C(C)C)[C@H](CNCc4ccccn4)C=C3C)[nH]c2c1,0.63µM*
COc1ccc(NC(=O)c2c(NC(=O)COc3ccccc3)sc3c2CCC(C)C3)cc1 (stereo not given),8%
SMILES,Pf Dd2 inh
COc1ccc(NC(=O)c2cc(CN3CCCC3)on2)cc1Cl,458%[5.79 µM]
CC1=NOC2(CCN(Cc3ccc(C)cc3)CC2)C1,i
CC(C)c1ccc(CN2CCC3(CC2)OC(=O)N(Cc2ncccn2)C3(C)c2ccccc2)cc1 (stereo not given),-17%
COc1ccc(NC(=O)C2Cn3cccc3C(=O)N2C)cc1 (stereo not given),-18%
COc1ccccc1Nc1ncc2c(n1)CCN(Cc1ccc(C)s1)C2,69%
O=C(CCNc1c(-c2ccc(F)cc2)nc2cnccn12)N1CCCCC1,-18%
Cc1occc1C(=O)N1CC[C@@H]2CN(S(C)(=O)=O)[C@@H]2C1,24%
COc1cncc(Nc2ncc(-c3cccnc3)c3c2OCC3)c1,-12%[44.1 µM]
CCN(Cc1ccccc1)S(=O)(=O)c1ccc(F)c(C(=O)Nc2cc(C)ccc2OC)c1,24%
O=C(c1ccc2c(c1)N(Cc1cccc(Cl)c1)C(=O)c1ccccc1S2(=O)=O)N1CCCCC1,-11%
COc1ccc(C2Cn3cnc(C(=O)N4CCC(C(=O)NCc5ccccc5F)CC4)c3CO2)cc1 (stereo not given),-7%
Cc1cnc(C2CC2)n1CCNS(=O)(=O)c1ccccc1F,-17%
COc1ccc(-c2cc(-c3ccc(OC)nc3)cn3cncc23)cc1,2.5µM*
O=C1NC2(CCOCC2)C(=O)N1CC(=O)N1CCCc2ccccc21,-6%
CCN1c2cc(C(=O)NCCC3=CCCCC3)ccc2C(=O)N2CCCCC21 (stereo not given),i
O=C(Nc1ccc(C(F)(F)F)cc1)c1cc(S(=O)(=O)NC2CCCCC2)ccc1F,7.1µM*
Cc1ncc(CO)c2c1Oc1nc(-c3ccc(Cl)cc3)nc(SCC(=O)N3CCCCC3)c1C2,3.2µM*
c1ccc(OCCNc2nc(-c3cccnc3)nc3c2CCNCC3)cc1,2.2µM*
Cn1ccc(C(=O)N2CCC(c3nnc4n3C(C(=O)NCc3ccc(F)cc3)CC4)CC2)n1 (stereo not given),8%
O=C1c2c(nc(COc3ccc(F)cc3)n2Cc2ccccc2)NCCN1Cc1ccccc1,i
Cc1nnc2n1CCC(NC(=O)NCCc1ccccc1)CC2 (stereo not given),21%
COc1ccc(C)cc1NC(=O)N(Cc1ccc2c(c1)OCO2)C1CCN(Cc2ccccc2)CC1,8.9µM*
CC(C)C(=O)N1CCCC(Cc2nc(C3CCOCC3)no2)C1 (stereo not given),-1%
Cc1ccc(CN2CCC3(CC2)NC(=O)c2ccccc2O3)cc1,-4%[44.1 µM]
O=C1COC[C@H]([C@H](O)c2ccc(NS(=O)(=O)c3ccc(F)cc3)cc2)N1,-3%[44.1 µM]
SMILES,Pf Dd2 inh
Cc1ccccc1N1Cc2c(NCCOc3ccccc3)ncnc2N(C)CC1=O,i
Cc1cc(C)c([S+](=O)([O-])c2nnn3c2nc(N2CCOCC2)c2ccccc23)c(C)c1,8.9µM*
O=C(c1cccc(F)c1)N1CCC(Oc2ccccc2)C1 (stereo not given),0%
Cc1cc(C)c(NC(=O)Cn2c(=O)n(CC(=O)NCCc3ccccc3)c(=O)c3ccccc32)c(C)c1,15%
Cc1ccc(C(=O)N2CCC3(CC2)N=C(c2cccc(Br)c2)NO3)cc1F,0%
CNC(=O)CCn1ncc2cc(OCc3ccccc3-c3cccc(OC)c3)ccc21,-4%[44.1 µM]
CS(=O)(=O)NC[C@H]1Cn2c(-c3ccc4c(c3)OCCO4)cnc2CO1,i
CCOc1ccc(-c2cc3nc(C4CCN(C(=O)OC(C)(C)C)CC4)c(C(=O)Nc4ccc(C)c(F)c4)cn3n2)cc1,7.1µM*
CCc1ccc(CN(Cc2ccco2)c2cnc(S(C)(=O)=O)nc2C(=O)Nc2cccc(C)c2)cc1,11µM*
COc1ccc(-c2cc(N3CCC(NC(=O)c4ccc(Br)cc4)C3)n[nH]2)cc1 (stereo not given),-22%
Cc1ccc(C(=O)N2CCC3(CC2)CC(N(Cc2ccccc2)C2CC2)CCO3)s1 (stereo not given),1.6µM*
COc1ccc2cc(C3CN(C(=O)c4ccc(C)cc4OC)CCO3)ccc2c1 (stereo not given),i
Cc1ccc(-n2c(C3CCN(C(=O)c4cccc(N(C)C)c4)CC3)n[nH]c2=O)cc1,i
COCCCNc1oc(-c2ccc(COc3ccccc3C)o2)nc1C#N,-27%
Cc1ccc(C2=NC3(CCN(C(=O)c4cc(F)ccc4F)CC3)ON2)cc1,i
O=C1CC(c2ccccc2)N(C(=O)CNC(=O)c2c[nH]c3ccccc23)CCCCCN1 (stereo not given),i
COc1ccc(CCN2C(=O)c3[nH]nc(-c4ccccc4O)c3C2c2ccccc2)cc1 (stereo not given),8.9µM*
O=C1COc2ccc(-c3cn[nH]c3)nc2CN1Cc1ccc(C(F)(F)F)cc1,i
